# PubChem BioAssay (NCATS)
# Assay: qHTS profiling of the MIPE4 collection as inhibitors of Plasmodium falciparum (3D7) proliferation (AID 743344);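 note: scaled between DMSO vehicle wells and 0.29 µM artemisinin as full inhibition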
# Conditions: P. falciparum 3D7 in erythrocytes, SYBR Green DNA fluorescence, 72 h; at 28.5 µM unless noted
# Source text: Plasmodium falciparum is a virulent malarial parasite that kills 1-2 million people worldwide each year. Transmitted by mosquitoes, the sporozoite form of the parasite enters the blood stream to infect hepatocytes, where they become merozoites that infect red blood cells (erythrocytes). Within erythrocytes, merozoites begin a […] cycle of growth and division, after which the parasite is released to infect new red blood cells. Gametocytes, which form within erythrocytes as well, circulate in the bloodstream and are ingested by the mosquito, thereby completing the life cycle. To profile malarial isolates for differential chemical responses and to identify inhibitors of malarial growth, an assay that measures P. falciparum growth and replication within erythrocytes was employed. This assay uses a DNA binding fluorescent dye (SYBR Green) to detect parasite DNA following cell lysis. Because mature erythrocytes lack DNA, only Plasmodium-derived DNA is detected.
# The SYBR Green viability assay was adapted from a method described previously (Plouffe et al., 2008). For screening 3 ul culture medium was dispensed into 1536 well black clear bottom plates (Aurora Biotechnologies) using a Multidrop Combi (Thermo Fisher Scientific Inc.), 23 nL compounds in DMSO were added by a pin tool (Kalypsys), and 5 ul of erythrocytes infected with P. falciparum (0.3% parasitemia, 2.5% hematocrit final concentration) were added. The plates were incubated at 37 C in a humidified incubator in 5% CO2 for 72 h, and 2 ul lysis buffer (20 mM Tris HCl, 10 mM EDTA, 0.16% saponin, 1.6% triton X, 10X SYBR Green I supplied as 10,000X […] by Invitrogen) was added to each well. The plates were mixed for 25 sec with gentle shaking and incubated overnight at room temperature in the dark. The following morning, fluorescence intensity at 485(14) nm excitation and 535(25) nm emission wavelengths was measured on an EnVision (Perkin Elmer) plate reader. Plate reads were normalized relative to the control inhibitor (0.29 uM artemisinin) and vehicle (DMSO) wells present on each plate and then corrected by an algorithm using vehicle-only control plates at the beginning and end of the compound plate stack.
row,SMILES,"parasite growth, % of DMSO control"
1,CCC(C(=O)O)C1CCC(C)C(C(C)C(O)C(C)C(=O)C(CC)C2OC3(C=CC(O)[C@@]4(CC[C@](C)(C5CC[C@@](O)(CC)C(C)O5)O4)O3)C(C)CC2C)O1 (stereo not given in full),9.07%
2,CC(C=CC(=O)NO)=C[C@@H](C)C(=O)c1ccc(N(C)C)cc1,5.14%
3,c1cc(N[C@@H]2CCNC2)nc(-c2cnc3ccc(-c4cn[nH]c4)cn23)c1,5.24%
4,CC(=O)NC(CS)C(=O)O (stereo not given),101%
5,C=CC(=O)Nc1cc(NC(=O)c2ccc(C)c(NC(=O)c3ccno3)c2)cc(C(F)(F)F)c1,34%
6,Cc1cc(O)c2c(c1)C(=O)c1cccc(O)c1C2=O,91.5%
7,Cc1ncc(-c2ccnc(Nc3ccc(S(C)(=O)=O)cc3)n2)n1C(C)C,6.84%
8,Cn1cc(-c2ccc3ncc(Cc4ccc5ncccc5c4)n3n2)cn1,26.2%
9,COc1cc(N2CCC(C(N)=O)CC2)ccc1Nc1nc(N)c(Cl)c(Nc2ccccc2S(=O)(=O)C(C)C)n1,38.7%
10,Cc1cnc(Nc2ccc(CN3CCOCC3)cc2)nc1Nc1cccc(S(=O)(=O)NC(C)(C)C)c1,4.59%
11,Cc1cc(-c2nnc3n2CCCCC3)c(C)n1-c1ccccc1,23%
12,CC(C)C[C@H](NC(=O)CNC(=O)c1cc(Cl)ccc1Cl)B1OC(=O)CC(CC(=O)O)(C(=O)O)O1 (stereo not given in full),4.74%
13,CCN(CC)CCCCNc1ncc2c(n1)N(C)C(=O)N(c1c(Cl)c(OC)cc(OC)c1Cl)C2,25.2%
14,C[C@H](NC(=O)[C@@H](O)c1cc(F)cc(F)c1)C(=O)N[C@@H]1C(=O)N(C)c2ccccc2-c2ccccc21,11%
15,Nc1ccn(C2CO[C@H](CO)O2)c(=O)n1 (stereo not given in full),95.7%
16,N=c1ccn2c(n1)O[C@H]1[C@@H](O)[C@@H](CO)O[C@H]12,82.9%
17,CCC[C@H]1C[C@H](C(=O)N[C@@H]([C@@H]2O[C@@H](SC)[C@@H](O)[C@@H](O)[C@@H]2O)[C@H](C)Cl)N(C)C1,30.4%
18,CC(C)N1[N]C(=C2C=c3cc(O)ccc3=N2)c2c(N)ncnc21,9.52%
19,CCCCCCCN(CC)CCCC(O)c1ccc(NS(C)(=O)=O)cc1 (stereo not given),58.8%
20,C[C@H]1[C@@H](OC(=O)CCC(=O)O)O[C@@H]2O[C@@]3(C)CC[C@@H]4[C@H](C)CC[C@@H]1[C@@]24OO3,21.4%

row,SMILES,"parasite growth, % of DMSO control"
1,CCCCCCCCCCCCCCCC(=O)OC[C@@H](NC(=O)C(Cl)Cl)[C@H](O)c1ccc([N+](=O)[O-])cc1,101%
2,CC(=O)ON=C1C(c2c(O)[nH]c3cc(Br)ccc23)=Nc2ccccc21,2.37%
3,CCNC(=O)c1cc2c(-c3cc(OCCN4CCCC4)c(Cl)cc3Cl)nc(N)nc2s1,10.8%
4,CC[C@@]1([C@@H]2O[C@@H]([C@H]3O[C@@](O)(CO)[C@H](C)C[C@H]3C)C[C@H]2C)CC[C@H]([C@]2(C)CC[C@]3(C[C@H](O)[C@@H](C)[C@@H]([C@@H](C)[C@@H](OC)[C@H](C)C(=O)O)O3)O2)O1,5.35% [at 9.64 µM]
5,CN(C)CC[C@H](c1ccc(Cl)cc1)c1ccccn1,94.7%
6,OC[C@H]1OC(O)C[C@@H](O)[C@H]1O (stereo not given in full),96.9%
7,OCCNC1CCCc2c1[nH]c1ccc(-c3ccccc3)cc21 (stereo not given),7.39%
8,C=C1C(=CC=C2CCC[C@]3(C)[C@@H]([C@H](C)CCCC(C)(C)O)CC[C@@H]23)C[C@@H](O)C[C@@H]1O,15.5%
9,Cn1cnc2c(F)c(Nc3ccc(Br)cc3F)c(C(=O)NOCCO)cc21,86.6%
10,COc1ccc2c(c1OC)C(=O)OC2[C@H]1c2c(cc3c(c2OC)OCO3)CCN1C (stereo not given in full),17.1%
11,COc1ccnc2[nH]cc(C(=O)C(=O)N3CCN(C(=O)c4ccccc4)C[C@@H]3C)c12,81%
12,N#Cc1c(NC(=O)c2cccc3ccccc23)sc2c1CCCC2,69.2%
13,CON=C(C(=O)N[C@@H]1C(=O)N2C(C(=O)O)=C(CSC(=O)c3ccco3)CS[C@H]12)c1csc(N)n1,88.2%
14,C=CC[C@@H]1C=C(C)C[C@H](C)C[C@H](OC)[C@H]2O[C@@](O)(C(=O)C(=O)N3CCCC[C@H]3C(=O)O[C@H](C(C)=C[C@@H]3CC[C@H](O)[C@H](OC)C3)[C@@H](C)[C@@H](O)CC1=O)[C@@H](C)C[C@@H]2OC,8.55%
15,O=C(CCCCCCC(=O)Nc1cccnc1)NO,5.14%
16,CC[C@H]1OC(=O)[C@H](C)[C@@H](O[C@H]2C[C@@](C)(OC)[C@@H](O)[C@H](C)O2)[C@H](C)[C@@H](O[C@@H]2O[C@@H](C)C[C@H](N(C)C)[C@@H]2O)[C@](C)(O)C[C@@H](C)C(=O)[C@H](C)[C@@H](O)[C@]1(C)O,60.1%
17,CC(=O)N1CCN(c2ccc(OCc3nn(C)c(C)c3-c3cccc4c(CCCOc5cccc6ccccc56)c(C(=O)O)n(Cc5cccnc5)c34)cc2)CC1,5.7%
18,O=S(=O)(O)CCSSCCS(=O)(=O)O,79.5%
19,CCc1c(O)cc(O)c(C(=O)c2ccc(OCCN3CCOCC3)c(OC)c2)c1CC(=O)N(CCOC)CCOC,4.87%
20,COc1ccc(S(=O)(=O)Nc2cc(-c3c(O)ccc4ccccc34)c(O)c3ccccc23)cc1,29.2%
